Measurements reported in PubChem BioAssay (EPA / NIEHS).
The source made the active and inactive calls. Rule for the calls: active = hit-call score of the fitted dose curve at least 0.9, where 1 is the maximum; inactive = score below 0.9.

The compounds below were run on Interleukin-8 (IL8), CXCL8 (gene 3576) (assay: BSK_MyoF_IL8: BioMAP Diversity Plus: MyoF Assay for Interleukin-8 (IL8) Biomarker Activity (AID 2284261)). Details: primary human lung fibroblasts.
Procedure: BSK_MyoF is a cell-based, multiplexed-readout assay that uses lung fibroblasts, […], with measurements taken at 24 hours after chemical dosing in a microplate: 96-well plate.BSK_MyoF_IL8 is an assay component measured in the BSK_MyoF assay. It measures IL-8 antibody related to regulation of gene expression using ELISA technology.Data from the assay component BSK_MyoF_IL8 was analyzed at the endpoint, BSK_MyoF_IL8, in the positive analysis fitting direction relative to DMSO as the negative control and baseline of activity. Using a type of binding reporter, gain or loss-of-signal activity can be used to understand protein changes. To generalize the intended target to other relatable targets, this assay endpoint is annotated to the 'cytokine' intended target family, where the subfamily is 'interleukins'.
The levels of cell surface (or secreted, indicated by the prefix "s") biomarker endpoints were measured by ELISA. Overt cytotoxicity to cells in confluent adherent cultures (all systems other than the BT system) was assessed by measuring total protein levels using sulforhodamine B (SRB) staining in parallel cultures at the time of biomarker measurements, indicated as SRB endpoints. For proliferation assays for adherent cell types, individual cell types are cultured at sub-confluence and relative cell numbers quantified by SRB staining at time points optimized for each system (48 h: 3C and CASM3C systems; 72 h: BT and HDF3CGF systems; 96 h: SAg system). SRB was performed by staining cells with 0.1% SRB after fixation with 10% TCA and reading wells at 560 nm.Viability and proliferation of PBMC (T cells) was quantified by Alamar Blue reduction for the SAg and BT systems. For PBMC viability (referred to as PBMC Cytotoxicity within the assay endpoint names), cells were plated (75,000/well in a 96-well plate) and then chemical samples added for 1 h before addition of activators, SEB and TSST-1 (20 ng/mL final concentration each). Cells were incubated for 90 h. Then, Alamar Blue (20 uL/well) (Invitrogen, Cat DAL1100) was added for 6 h, and the plates were read with a fluorescence microplate reader at 546/580 nm (excitation/emission). For PBMC proliferation, cells were plated and activated as above but incubated for only 16 h prior to addition of Alamar Blue. Plates were read after 6 h.

Question: For c1ccc2c(c1)ccc1cc3c(ccc4ccccc43)cc12, which outcome is on record?
Answer: inactive

Question: For c1ccc(-c2ccccn2)nc1, which outcome is on record?
Answer: inactive

Question: For CCCCNc1ccc(NCCCC)c2c1C(=O)c1ccccc1C2=O, which outcome is on record?
Answer: inactive

Question: Which outcome does the source give for CCCCCCCCc1ccc(Nc2ccc(CCCCCCCC)cc2)cc1 here?
Answer: inactive

Question: C=CCOCC(O)CCl (stereo not given) was tested. Which outcome did it give?
Answer: inactive

Question: C#CC1(O)CC[C@H]2[C@@H]3CCC4=CCCC[C@@H]4[C@H]3CC[C@@]21C (stereo not given in full) was tested. Which AC50 did it give?
Answer: 30.4 µM (active)

Question: How did the outcome turn out when CCCCC/C=C\C/C=C\CCCCCCCC(=O)OC was run?
Answer: inactive

Question: With C=CCOc1c(Br)cc(Br)cc1Br as the compound, how does the outcome read?
Answer: inactive

Question: With C=CC(=O)OCC(Br)CBr (stereo not given) as the compound, how does the outcome read?
Answer: inactive

Question: S=C(NC1CCCCC1)NC1CCCCC1 was tested. Which outcome did it give?
Answer: inactive

Question: How did the outcome turn out when CC(C)C(=O)C(C)C was run?
Answer: inactive

Question: CC1OC1C1CCC2(C)OC2C1 (stereo not given) was tested. Which outcome did it give?
Answer: inactive

Question: CCCCC(CC)COC(=O)c1ccccc1O (stereo not given) was tested. Which outcome did it give?
Answer: inactive

Question: C=CC=CC=CCCCCC was tested. Which outcome did it give?
Answer: inactive

Question: With CCCCCCCCCCCCCCCC[N+](C)(C)CC as the compound, how does the outcome read?
Answer: inactive

Question: Which outcome does the source give for COc1ccc2nc(N)sc2c1 here?
Answer: inactive

Question: CCOc1nc(F)cc2nc(S(=O)(=O)Nc3c(Cl)cccc3C(=O)OC)nn12 was tested. Which outcome did it give?
Answer: inactive

Question: How did the outcome turn out when C/C=C\C/C=C/CCCCCCCCOC(C)=O was run?
Answer: inactive

Question: For CCO[Si](CCCN=C=O)(OCC)OCC, which outcome is on record?
Answer: inactive

Question: With O=Nc1ccc(O)cc1 as the compound, how does the outcome read?
Answer: inactive

Question: O=C(Nc1ccccc1SSc1ccccc1NC(=O)c1ccccc1)c1ccccc1 was tested. Which outcome did it give?
Answer: inactive

Question: Which outcome does the source give for O=c1c2ccccc2oc2ccccc12 here?
Answer: inactive

Question: With CC(C)(c1cc(Br)c(OCCO)c(Br)c1)c1cc(Br)c(OCCO)c(Br)c1 as the compound, how does the AC50 read?
Answer: 10.6 µM (active)

Question: N#[N+]c1ccc2c(S(=O)(=O)[O-])cccc2c1O was tested. Which outcome did it give?
Answer: inactive

Question: With c1ccc2c(c1)ccc1ncccc12 as the compound, how does the outcome read?
Answer: inactive
